Data from ChEMBL document CHEMBL3988442, “University of Dundee, Small-Polar-MMV Screening Library” (2021).
The whole screen tested about 48,000 compounds, of which about 13,000 (27%) showed an effect of 50% or more. The list shows a part of the results.

These compounds were tested on Wolbachia pipientis (assay: Anti-Wolbachia Cell-Based Screen). Conditions: 5 µM.
Assay type: functional
Parameters: scale not given: in the data most compounds retested in dose-response had high values

Q: For `Cc1cc(-c2ccnn2C)nc(C2CCCN(S(C)(=O)=O)C2)n1` (centres undefined), which “Percent Effect” value is on record?
A: 122.2%

Q: How did the “Percent Effect” value turn out when `COc1ccc(-c2n[nH]cc2CN(C)CCC2CCOCC2)cc1F` was run?
A: -12.67%

Q: For `Cc1nccn1-c1ccc(C(C)NCc2cc[nH]n2)cc1` (centres undefined), which “Percent Effect” value is on record?
A: -2.741%

Q: With `Cc1ccc(CNc2n[nH]c(C)n2)cc1` as the compound, how does the “Percent Effect” value read?
A: 101.1%

Q: With `CN(C)S(=O)(=O)N1CC[C@]2(C[C@H](OCc3ccccn3)CO2)C1.O=C(O)C(F)(F)F` as the compound, how does the “Percent Effect” value read?
A: 14.62%

Q: For `CN1CC[C@]2(CN(CC3CCOC3)C[C@H]2c2ccccc2)C1=O.O=C(O)C(F)(F)F` (some centres undefined), which “Percent Effect” value is on record?
A: 100.2%

Q: How did the “Percent Effect” value turn out when `O=C(O)C(F)(F)F.c1cncc(N2CCOCC3(CCCN(c4nncs4)C3)C2)c1` (centres undefined) was run?
A: -4.249%

Q: For `Cc1ccc(-c2cn3c(n2)CO[C@@H](CNCc2nccn2C)C3)cc1`, which “Percent Effect” value is on record?
A: -11.82%

Q: For `Cc1ccc(C(=O)N2CCSCC2)cc1NC(=O)NCC1CCC1`, which “Percent Effect” value is on record?
A: -32.66%

Q: With `CN(CC(=O)NS(=O)(=O)c1ccsc1)Cc1ccccc1` as the compound, how does the “Percent Effect” value read?
A: -14.35%

Q: How did the “Percent Effect” value turn out when `Cc1cc(CC(C)Nc2nc(C3CCCC3)nc3c2cnn3C)[nH]n1` (centres undefined) was run?
A: 4.574%

Q: How did the “Percent Effect” value turn out when `Cc1cc(N(C)C)nc(N2CCn3c(C)nnc3C2)n1` was run?
A: -0.4749%

Q: How did the “Percent Effect” value turn out when `CCc1noc(CS(=O)(=O)C/C=C/c2ccccc2)n1` was run?
A: -3.698%

Q: Which “Percent Effect” value does the source give for `CC(C)CN1CC[C@@H]2[C@@H]1CCN2S(=O)(=O)c1cn(C)cn1.O=C(O)C(F)(F)F` here?
A: 9.969%

Q: `CCC(NCc1ccccn1)c1ccccc1OCC(=O)NC` (centres undefined) was tested. Which “Percent Effect” value did it give?
A: 13.68%

Q: `CC(C)n1cnc2c1C(C(=O)NCCO)N(Cc1ccccc1)CC2.O=C(O)C(F)(F)F` (centres undefined) was tested. Which “Percent Effect” value did it give?
A: 2.168%

Q: Which “Percent Effect” value does the source give for `CC(Sc1nncn1C)C(=O)NCCCOc1ccc(F)cc1` (centres undefined) here?
A: 7.065%

Q: For `O=C(NCc1cc2n(n1)CCCNC2)c1cn2cc(Cl)ccc2n1`, which “Percent Effect” value is on record?
A: -5.425%

Q: With `COc1ccccc1-c1cc(C(=O)N2CCCC2)c2cnn(C)c2n1` as the compound, how does the “Percent Effect” value read?
A: 117.8%

Q: With `CCC(=O)N1CCC2(CC1)CC(NC(=O)N(C)C)c1cc(C)ccc12` (centres undefined) as the compound, how does the “Percent Effect” value read?
A: 98.52%

Q: `O=C(NC1CCc2nccn2C1)c1ccc(NC2CC2)nc1` (centres undefined) was tested. Which “Percent Effect” value did it give?
A: 9.006%

Q: For `O=C(N1CCOCC1)N1CCc2ncnc(NC3CCC3)c2CC1.O=C(O)C(F)(F)F`, which “Percent Effect” value is on record?
A: 91.29%

Q: For `CCN1Cc2nc(OC)c(CNC(=O)C3CCS(=O)(=O)CC3)cc2C1=O`, which “Percent Effect” value is on record?
A: 82.23%

Q: For `N#Cc1cccc(N2CCCC3(CN(C(=O)[C@H]4CCCO4)CCO3)C2)c1` (some centres undefined), which “Percent Effect” value is on record?
A: -7.794%

Q: Which “Percent Effect” value does the source give for `COc1ccc(CN(C)C(=O)CSc2nnc(N)s2)c(OC)c1OC` here?
A: 2.435%

Q: How did the “Percent Effect” value turn out when `O=C(Cc1ccccn1)N1CCC2(CC1)CN(CC1CC1)C(=O)CO2.O=C(O)C(F)(F)F` was run?
A: 15%

Q: Which “Percent Effect” value does the source give for `O=C(O)C(F)(F)F.O=C(O)[C@]12CCCN(CC3CCOC3)C[C@H]1CN(c1ncccn1)C2` (some centres undefined) here?
A: 119%

Q: With `O=C1N(CC2CCCCC2)CCCC1(O)CN1CCc2[nH]ncc2C1` (centres undefined) as the compound, how does the “Percent Effect” value read?
A: -9.247%

Q: With `COc1cc(Br)c(CNC(C)c2nnc3n2CCC3)cc1OC` (centres undefined) as the compound, how does the “Percent Effect” value read?
A: 2.226%

Q: `CCN(C)C(=O)c1cc(-c2cn(C(C)C)cn2)n2ccccc12` was tested. Which “Percent Effect” value did it give?
A: 4.681%

Q: With `CC1COCCN1C(=O)COc1cccc(Oc2ccccn2)c1` (centres undefined) as the compound, how does the “Percent Effect” value read?
A: 91.48%

Q: Which “Percent Effect” value does the source give for `O=C(c1cccc2c1OCCO2)N1CCCC(n2ccnc2)C1` (centres undefined) here?
A: -8.704%

Q: `COCCNC(=O)Cn1cc(OCc2ccccc2)c(=O)cc1CO` was tested. Which “Percent Effect” value did it give?
A: 143.5%

Q: `CCS(=O)(=O)N1CCC(Nc2ccc(C#N)cc2F)CC1` was tested. Which “Percent Effect” value did it give?
A: 19.57%

Q: `Cc1ccc(C(=O)N2CCSCC2)cc1NC(=O)NCCO` was tested. Which “Percent Effect” value did it give?
A: -7.623%

Q: `CN1CCN(Cc2cnn(-c3ccc(F)cc3)c2)[C@H]2CS(=O)(=O)C[C@H]21` was tested. Which “Percent Effect” value did it give?
A: -6.219%

Q: How did the “Percent Effect” value turn out when `CCOC(=O)N1CCC(OC)c2ccccc2N(C)C(=O)C1` (centres undefined) was run?
A: 82.02%

Q: With `COCCN1C[C@@H](C)[C@@]2(COCCN(C(=O)c3cnc(C)cn3)C2)C1.O=C(O)C(F)(F)F` as the compound, how does the “Percent Effect” value read?
A: -26.1%

Q: For `CNC(=O)C1Cn2ccnc2C2(CCN(C(=O)c3ccccn3)CC2)O1` (centres undefined), which “Percent Effect” value is on record?
A: -8.502%

Q: How did the “Percent Effect” value turn out when `Cc1cnn(CC2CCCCN2CC(=O)N(C)Cc2ccc(C)o2)c1` (centres undefined) was run?
A: -2.749%

Q: With `COc1cccc(N2CCN(C(=O)C(O)CC(C)C)CC2=O)c1` (centres undefined) as the compound, how does the “Percent Effect” value read?
A: 12.91%

Q: With `N#Cc1cnc(NCc2cccc(C(=O)N3CCCC3)c2)c(Cl)c1` as the compound, how does the “Percent Effect” value read?
A: -5.94%

Q: For `CC(NC(=O)Nc1cccnc1N1CCCC1)c1ccccn1` (centres undefined), which “Percent Effect” value is on record?
A: 9.094%

Q: With `Cc1ccc(C(=O)N(Cc2ccccc2F)C2CC2)c(=O)[nH]1` as the compound, how does the “Percent Effect” value read?
A: -1.047%

Q: Which “Percent Effect” value does the source give for `CCC(C)(C)NC(=O)Cn1cc(C(N)=O)c(-c2ccccc2)n1` here?
A: -8.057%

Q: How did the “Percent Effect” value turn out when `O=C(Cn1cccnc1=O)NC(Cc1ccsc1)c1nccs1` (centres undefined) was run?
A: 149.8%

Q: How did the “Percent Effect” value turn out when `Cc1csc(CN(CC2CCCO2)C(=O)c2cccnc2C)n1` (centres undefined) was run?
A: -5.515%

Q: How did the “Percent Effect” value turn out when `Cc1cccc(=O)n1CCC(=O)N(C)Cc1cccc2ncccc12` was run?
A: -4.376%

Q: For `Cc1cc(NC(=O)[C@H]2CCCCN2C(=O)OC(C)(C)C)no1`, which “Percent Effect” value is on record?
A: 12.93%
